Settings in all cases: modulator concentration 10 µM
Test [1] concerns RAW-Dual (murine macrophage reporter line). Nature of the test: NF-kB reporter (SEAP) activity fold change vs agonist alone; higher = enhanced NF-kB activity. The method in brief:
(§1)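 RAW-Dual murine macrophage reporter cells were seeded at 50 000 per well in 384-well plates and pre-incubated 1 hour at 37 °C with compound pin-transferred to 10 μM final. After 1 hour, a PRR agonist was added and cells incubated overnight. Supernatant NF-κB (SEAP, QUANTI-Blue, 620 nm absorbance) and IRF (Lucia luciferase, QUANTI-Luc, luminescence) signals were divided by the mean agonist-only control on the same plate to give fold change. Two replicate plates were averaged, with errors by propagation.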

The test system is the same in test [2]. Nature of the test: IRF reporter (Lucia luciferase) activity fold change vs agonist alone; higher = enhanced IRF activity. An outline of the steps: as §1
Test [3] has the same test system. The experiment in a line: viability score (confluency relative to resting cells, overnight) (fraction); higher = more viable, active = viable (0.7 or more). An outline of the steps: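 Two confluency masks, generated with IncuCyte software over all imaged wells, were applied to IncuCyte images of RAW-Dual macrophages. The cells, in 384-well plates, had been exposed overnight to 10 μM final compound. The viability score is confluency as a fraction of resting cells, and a compound met the cutoff only with both masks above 70% of resting cells.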

[4] abbreviates: agonist: CpG ODN 1826 0.5 ug/mL.

SMILES strings stand for the structures. ± gives the standard deviation.

For the compound `COc1ccccc1-c1cc(-c2ccccc2)nc(SCC(N)=O)c1C#N`, the NF-kB reporter in test [1] (setting [4]) came to 1.06 ± 0.17; in test [1] (agonist: LPS 0.1 ug/mL) it was 0.918 ± 0.12; in test [1] (agonist: MPLA […]) it was 0.928 ± 0.073. Besides, the IRF reporter in test [2] (agonist: 3'3'-cGAMP 10 ug/mL) stood at 0.596 ± 0.02; in test [2] (agonist: LPS 0.1 ug/mL), 1.2 ± 0.18; in test [2] (agonist: MPLA […]), 1.41 ± 0.2. In test [3], the viability score was 1 (active).

As for `CN1CCOC(c2ccccc2)c2ccccc2C1.Cl` (stereo not given), the NF-kB reporter in test [1] (setting [4]) worked out at 1.11 ± 0.27; in test [1] (agonist: LPS 0.1 ug/mL), 1.04 ± 0.052; in test [1] (agonist: MPLA […]) it was 1.05 ± 0.078. The IRF reporter is 0.84 ± 0.031 in test [2] (agonist: 3'3'-cGAMP 10 ug/mL), 1.36 ± 0.16 in test [2] (agonist: LPS 0.1 ug/mL) and 0.95 ± 0.23 in test [2] (agonist: MPLA […]). The viability score in test [3] was 1.01 (active).

Turning to `CCCC(=O)Nc1ccc(OCC(O)CNC(C)C)c(C(C)=O)c1.Cl` (stereo not given), the NF-kB reporter was determined as 1.14 ± 0.1 in test [1] (setting [4]), 1.03 ± 0.05 in test [1] (agonist: LPS 0.1 ug/mL) and 0.983 ± 0.022 in test [1] (agonist: MPLA […]). Also, the IRF reporter in test [2] (agonist: 3'3'-cGAMP 10 ug/mL) is 0.94 ± 0.054; in test [2] (agonist: LPS 0.1 ug/mL) it was 1.01 ± 0.12; in test [2] (agonist: MPLA […]), 0.864 ± 0.11. In addition, the viability score in test [3] was 0.999 (active).

With `COc1ccc(CCNC(=O)NCc2nn(C3CCCC3)c3c2CCCC3)cc1`, the NF-kB reporter in test [1] (setting [4]) worked out at 0.854 ± 0.037; in test [1] (agonist: LPS 0.1 ug/mL), 1.04 ± 0.12; in test [1] (agonist: MPLA […]), 1.12 ± 0.08. For the same compound, the IRF reporter stood at 0.726 ± 0.057 in test [2] (agonist: 3'3'-cGAMP 10 ug/mL), 1.13 ± 0.18 in test [2] (agonist: LPS 0.1 ug/mL) and 1.15 ± 0.27 in test [2] (agonist: MPLA […]). Moreover, the viability score in test [3] is 0.983 (active).

For `O=C(Cc1ccc(Cl)cc1)Nc1ccc2oc(-c3c(F)c(F)c(F)c(F)c3F)nc2c1`, the NF-kB reporter was found to be 0.931 ± 0.097 in test [1] (setting [4]), 0.882 ± 0.12 in test [1] (agonist: LPS 0.1 ug/mL) and 0.696 ± 0.059 in test [1] (agonist: MPLA […]). For the same compound, the IRF reporter in test [2] (agonist: 3'3'-cGAMP 10 ug/mL) came to 0.698 ± 0.028; in test [2] (agonist: LPS 0.1 ug/mL) it was 1.32 ± 0.12; in test [2] (agonist: MPLA […]) it was 1.07 ± 0.11. Moreover, in test [3], the viability score is 1.01 (active).

Take `CCOc1ccc(S(=O)(=O)NC(C)(C)C)cc1C`: the NF-kB reporter in test [1] (setting [4]) is 0.972 ± 0.081; in test [1] (agonist: LPS 0.1 ug/mL), 0.852 ± 0.072; in test [1] (agonist: MPLA […]), 1.13 ± 0.12. The results for the IRF reporter in test [2] (agonist: 3'3'-cGAMP 10 ug/mL), in test [2] (agonist: LPS 0.1 ug/mL) and in test [2] (agonist: MPLA […]) were 0.971 ± 0.044, 1.38 ± 0.082 and 1.53 ± 0.14, respectively. Moreover, the viability score in test [3] was 0.868 (active).

In the case of `CCS(=O)(=O)N1CC(CC#N)(n2cc(-c3ncnc4[nH]ccc34)cn2)C1`, the NF-kB reporter in test [1] (setting [4]) is 0.943 ± 0.099; in test [1] (agonist: LPS 0.1 ug/mL), 1.13 ± 0.091; in test [1] (agonist: MPLA […]) it was 2.88 ± 0.17. Besides, the IRF reporter in test [2] (agonist: 3'3'-cGAMP 10 ug/mL) turned out to be 0.189 ± 0.016; in test [2] (agonist: LPS 0.1 ug/mL) it was 0.338 ± 0.035; in test [2] (agonist: MPLA […]) it was 0.517 ± 0.07. Moreover, in test [3], the viability score is 0.506 (inactive).

For `C=CCn1c(=N)n(CC(O)c2ccco2)c2ccccc21.Cl` (stereo not given), the NF-kB reporter was 1.15 ± 0.13 in test [1] (setting [4]), 0.961 ± 0.1 in test [1] (agonist: LPS 0.1 ug/mL) and 1.21 ± 0.056 in test [1] (agonist: MPLA […]). The IRF reporter came to 1.07 ± 0.17 in test [2] (agonist: 3'3'-cGAMP 10 ug/mL), 1.03 ± 0.043 in test [2] (agonist: LPS 0.1 ug/mL) and 0.936 ± 0.061 in test [2] (agonist: MPLA […]). Moreover, the viability score in test [3] is 1 (active).

As to `Cn1cc(-c2cc(CNC(=O)c3cncc(F)c3)ccn2)cn1`, the NF-kB reporter in test [1] (setting [4]) was found to be 1.12 ± 0.074; in test [1] (agonist: LPS 0.1 ug/mL), 1.09 ± 0.1; in test [1] (agonist: MPLA […]), 0.964 ± 0.033. The IRF reporter in test [2] (agonist: 3'3'-cGAMP 10 ug/mL) came out at 0.966 ± 0.039; in test [2] (agonist: LPS 0.1 ug/mL), 0.973 ± 0.046; in test [2] (agonist: MPLA […]) it was 1.04 ± 0.2. In test [3], the viability score was 0.995 (active).

In the case of `CN(C)C(=O)COC(=O)Cc1ccc(OC(=O)c2ccc(NC(=N)N)cc2)cc1.CS(=O)(=O)O`, the NF-kB reporter in test [1] (setting [4]) is 1.04 ± 0.045; in test [1] (agonist: LPS 0.1 ug/mL), 0.913 ± 0.083; in test [1] (agonist: MPLA […]), 1.01 ± 0.079. For the same compound, the IRF reporter in test [2] (agonist: 3'3'-cGAMP 10 ug/mL) came out at 1.07 ± 0.049; in test [2] (agonist: LPS 0.1 ug/mL) it was 1.21 ± 0.22; in test [2] (agonist: MPLA […]), 1.25 ± 0.4. Besides, the viability score in test [3] was 0.829 (active).

For the compound `Cl.O=S(=O)(c1cccc2cnccc12)N1CCCNCC1`, the NF-kB reporter came to 0.76 ± 0.1 in test [1] (setting [4]), 1.01 ± 0.27 in test [1] (agonist: LPS 0.1 ug/mL) and 1.06 ± 0.06 in test [1] (agonist: MPLA […]). In addition, the IRF reporter in test [2] (agonist: 3'3'-cGAMP 10 ug/mL) stood at 0.825 ± 0.033; in test [2] (agonist: LPS 0.1 ug/mL) it was 0.85 ± 0.15; in test [2] (agonist: MPLA […]), 0.558 ± 0.083. The viability score in test [3] is 0.992 (active).

Regarding `CCCCCCOc1ccc(OC(=O)c2ccc(OC)cc2)cc1`, the NF-kB reporter in test [1] (setting [4]) stood at 0.826 ± 0.073; in test [1] (agonist: LPS 0.1 ug/mL), 0.856 ± 0.072; in test [1] (agonist: MPLA […]), 0.913 ± 0.089. The figures for the IRF reporter in test [2] (agonist: 3'3'-cGAMP 10 ug/mL), in test [2] (agonist: LPS 0.1 ug/mL) and in test [2] (agonist: MPLA […]) were 0.95 ± 0.037, 1.37 ± 0.21 and 1.62 ± 0.26, respectively. The viability score in test [3] is 1.04 (active).

As for `CC(=NNC(=O)COc1ccc(Cl)cc1[N+](=O)[O-])c1cccc(Br)c1`, the NF-kB reporter in test [1] (setting [4]) came to 0.961 ± 0.091; in test [1] (agonist: LPS 0.1 ug/mL), 1.11 ± 0.064; in test [1] (agonist: MPLA […]), 0.89 ± 0.053. Further, the IRF reporter in test [2] (agonist: 3'3'-cGAMP 10 ug/mL) came to 0.983 ± 0.032; in test [2] (agonist: LPS 0.1 ug/mL), 1.47 ± 0.22; in test [2] (agonist: MPLA […]), 1.19 ± 0.22. Further, the viability score in test [3] is 1 (active).

On to `COc1cccc(-c2csc(NC(=O)C3CC3)n2)c1`, for which the NF-kB reporter was 1.16 ± 0.19 in test [1] (setting [4]), 1.44 ± 0.11 in test [1] (agonist: LPS 0.1 ug/mL) and 1.31 ± 0.17 in test [1] (agonist: MPLA […]). The IRF reporter is 1.19 ± 0.053 in test [2] (agonist: 3'3'-cGAMP 10 ug/mL), 1.26 ± 0.26 in test [2] (agonist: LPS 0.1 ug/mL) and 1.35 ± 0.14 in test [2] (agonist: MPLA […]). Further, in test [3], the viability score was 1 (active).

On to `O=C(NN=Cc1c(Br)sc2ccccc12)c1cccc(Cl)c1`, for which the NF-kB reporter in test [1] (setting [4]) was 0.972 ± 0.082; in test [1] (agonist: LPS 0.1 ug/mL), 0.88 ± 0.17; in test [1] (agonist: MPLA […]), 1.18 ± 0.056. Moreover, the results for the IRF reporter in test [2] (agonist: 3'3'-cGAMP 10 ug/mL), in test [2] (agonist: LPS 0.1 ug/mL) and in test [2] (agonist: MPLA […]) were 0.738 ± 0.12, 0.952 ± 0.045 and 1.49 ± 0.1, respectively. Further, in test [3], the viability score was 0.887 (active).

For the origin of these results see the supplement of paper PMC10646978.
